Measured values from ChEMBL document CHEMBL3433997, “St. Jude Leishmania screening dataset” (2016).

What follows are molecules tested against Solute carrier family 2, facilitated glucose transporter member 1 (Homo sapiens) (UniProt P11166) (assay: ST_JUDE_LEISH: Cytotoxicity at 2uM final concentration against transgenic Leishmania Mexicana promastigotes LmGLUT1 that are glucose transport deficient and complemented with the human glucose transporter GLUT1. Activity is measured by DNA content using SYBR green in vitro).
Solute carrier family 2, facilitated glucose transporter member 1 (Homo sapiens), sequence (P11166 whole entry): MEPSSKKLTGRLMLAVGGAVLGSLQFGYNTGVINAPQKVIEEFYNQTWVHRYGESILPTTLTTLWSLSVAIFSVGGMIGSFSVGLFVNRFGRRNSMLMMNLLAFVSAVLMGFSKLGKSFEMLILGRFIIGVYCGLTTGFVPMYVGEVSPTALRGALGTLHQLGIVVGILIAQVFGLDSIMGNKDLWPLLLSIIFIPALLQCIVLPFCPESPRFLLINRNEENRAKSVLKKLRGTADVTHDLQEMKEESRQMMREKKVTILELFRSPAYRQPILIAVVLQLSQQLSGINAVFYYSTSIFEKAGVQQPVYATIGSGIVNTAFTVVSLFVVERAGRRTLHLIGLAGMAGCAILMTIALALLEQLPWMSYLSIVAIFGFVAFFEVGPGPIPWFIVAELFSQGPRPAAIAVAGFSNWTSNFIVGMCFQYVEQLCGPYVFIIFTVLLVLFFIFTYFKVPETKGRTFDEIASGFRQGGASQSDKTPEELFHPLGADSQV
Assay type: functional
With `CC(C)(C)c1ccc(-c2csc(NC(=O)CC(c3ccccc3)c3ccccc3)n2)cc1` the inhibition was 1.4%. `CCc1cn2c3c(cc(C(=O)N[C@@H](Cc4ccccc4)[C@H](O)CNCc4ccccc4C)cc13)N(C)S(=O)(=O)CC2` was tested, and the inhibition was 3.43%. Molecule `COC(=O)c1sc(-c2ccc(Cl)cc2)cc1N(CCCN1CCC(N2CCCCC2)CC1)S(=O)(=O)c1ccc(C)cc1` has an inhibition of 23.5%. `O=C(NCCc1ccccc1F)c1cc(Br)cc(N2CCN(c3ccncc3)CC2)c1` gave an inhibition of 0.33%. Work on `Clc1ccc(C=NNc2ccnc3cc(Cl)ccc23)cc1` yielded an inhibition of 0.42%. Work on `Cc1ccccc1C1CCN(C2CCC(NC(=O)c3ccc(-c4ccccn4)s3)CC2)CC1` (stereo not given) yielded an inhibition of -4.15%. `Cc1ccccc1OCC(O)CN1CCC(C2CCN(CC(O)COc3ccccc3C)CC2)CC1` (stereo not given) gave an inhibition of 2.25%. With `Cc1ccc(NC(=N)Nc2ncccc2OCc2c(F)cccc2Cl)cc1` the inhibition was 7.2%. In the case of `CC(=O)c1cc(N2CCCC2)ccc1N`, the inhibition is reported as 2.5%. With `COc1cccc2cc(C(=O)N[C@@H](CC(C)C)C(=O)N[C@H](C=NN3CC(=O)NC3=O)CC(C)C)oc12` the inhibition was 2.8%. Work on `OC(c1cccc2ccccc12)C1CN(CCc2ccccc2)CCC1(O)c1ccccc1` (stereo not given) yielded an inhibition of 9.92%. `CN1CCN(c2cc3c(cc2Cl)CCN3C(=O)Nc2ccc(NC(=O)c3ccc(C(F)(F)F)cc3)cc2)CC1` was tested, and the inhibition was 3.11%. For `COc1cc(C(=O)NC2CC(C)(C)NC(C)(C)C2)ccc1-c1cc2cc(Cl)c(Cl)cc2[nH]1`, the inhibition was 1.69%. Work on `O=[N+]([O-])c1cccc(-c2nc(-c3ccc(Br)cc3)[nH]c2-c2ccc(Br)cc2)c1` yielded an inhibition of 2.77%. `CCn1c(-c2nonc2N)nc2c(-c3ccc(CO)o3)ncc(OCCCN)c21` was tested, and the inhibition was 6.54%. `CCCn1cc2c(ccc3nc(N)nc(N)c32)n1` gave an inhibition of 0.63%. `NCc1cccc(-c2cccc(CNC3CCN(Cc4ccccc4)CC3)c2)c1` gave an inhibition of 6.06%. With `CCCCCCN1CCCN(Cc2cccc(C(=O)Nc3ccc(C(C)(C)C)cc3)c2)CC1` the inhibition was 1.39%. `CC(=O)c1cc(N2CCOCC2)ccc1N` gave an inhibition of 2.03%. For `Cc1cc(NCCc2ccccc2)nc(N/C(=N/CC(=O)OC(C)(C)C)Nc2ccc(C(F)(F)F)cc2)n1`, the inhibition was 4.08%. `FC(F)(F)c1cccc(Nc2nc3ccccc3nc2Nc2cccc(C(F)(F)F)c2)c1` gave an inhibition of -0.24%. In the case of `O=C(CSc1nc2ccccc2c(=O)n1C1CC1)Nc1cc(C(F)(F)F)ccc1Cl`, the inhibition is reported as -0.03%. `CCN(CC)CCNC(=O)c1ccc(N/C=C2\C(=O)Nc3ccc(S(=O)(=O)Cc4c(Cl)cccc4Cl)cc32)cc1` was tested, and the inhibition was -0.98%. Molecule `C[C@H](NC(=O)c1c(CN2CCC(NC(=O)CC(C)(C)C)CC2)c(-c2cccs2)nc2ccccc12)C1CCCCC1` has an inhibition of 2.07%. In the case of `N=C(N)Nc1nc(-c2ccc(NC(=N)N3CCC[C@H]3CN3CCCC3)cc2)cs1`, the inhibition is reported as -0.01%. `CCn1cc(C=C2Oc3c(ccc(O)c3CN3CCCCC3C)C2=O)c2ccccc21` (stereo not given) showed an inhibition of 4.31%. For `CCCNC(=O)c1cncc(-c2ccc(CNC(CC)c3ccccc3)cc2)c1` (stereo not given), the inhibition was -0.02%. `O=C(NCCc1ccccc1)N(Cc1ccccc1-c1cccc(CNC2CCCC2)c1)C1CCN(Cc2ccccc2)CC1` gave an inhibition of 8.2%. `CN(C)C(CNC(=O)c1cc(-c2ccncc2)c(-c2ccc(NC(=O)Nc3ccccc3)cc2)o1)c1ccccc1` (stereo not given) showed an inhibition of -0.56%. `O=c1cc(NCCCNCc2ccc(Cl)c(Cl)c2)[nH]c2ccc(Oc3ccccc3)cc12` showed an inhibition of -1.41%. `CC1CCCCC1N(C)C1CCN(CCCNC(=O)C=Cc2ccccc2Cl)CC1` (stereo not given) gave an inhibition of -0.22%. With `CCN(CC)CC(O)CNc1c2ccc([N+](=O)[O-])cc2nc2cc(OC)c(OC)cc12` (stereo not given) the inhibition was 69%. Molecule `COc1ccc(C(C(=O)NC2CCN(C[C@H](O)c3ccnc4ccc(OC)cc34)CC2)N2CCN(c3ccc([N+](=O)[O-])cc3)CC2)cc1` (stereo not given in full) has an inhibition of 2.67%. `Cc1nnsc1C(=O)Nc1cccc(-c2ccc(-c3nc4ccccc4[nH]3)cc2)c1` was tested, and the inhibition was 7.04%. `N#Cc1ccc(C2CCN(CC[C@H](N)Cc3ccc(Cl)s3)CC2)cc1` showed an inhibition of 22.8%. In the case of `COc1ccc2nc(Nc3nc4cnccc4[nH]3)sc2c1`, the inhibition is reported as 4.17%. For `CNCC(C)(C)c1nc(-c2ccc(Cl)c(O)c2)c(-c2ccncc2)[nH]1`, the inhibition was -1.98%. With `CC(C)(C)c1ccc(CN2CCCCC(NC(=O)c3cc(-c4cccc(F)c4)cs3)C2)cc1` (stereo not given) the inhibition was -2.41%. `COc1ccc(C2NCCc3c2[nH]c2ccccc32)cc1CN1CCN(c2ccc(F)cc2)CC1` (stereo not given) was tested, and the inhibition was 3.17%. `Cc1[nH]c(C)c(-c2ccc(-c3ccccc3)nc2)c(=O)c1Br` gave an inhibition of -0.2%.
